# FEN1 inh – inhibitors of human flap endonuclease 1; P39748; Recombinant FEN1 flap cleavage, fluorescence, 15 min; Potency, µM (highest dose often 114 µM), without a hit: at the top dose activity change, negative = inhibition, usual class: inhibitors; actives 0.35% (n = 390,000); note: potency is the fitted concentration of half-maximal effect; nearly all actives have a fitted effect of over 65% in size
#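 Enzyme 10 nM, 15 min RT preincubation with compound; start with substrate 50 nM final; reads at 0 and 15 min; qHTS titration, four-parameter Hill fit.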
# WRN inhibitor – WRN helicase (human) inhibition; Q14191; WRN helicase unwinding, fluorescent forked duplex, kinetic; Potency, µM (titrated, usually from 114 µM), for inactives: at the highest dose activity change, negative = inhibition, usual class: inhibitors; actives 0.46% (n = 360,000); AID 651768; note: potency is the fitted concentration of half-maximal effect; nearly all actives have a fitted effect of over 55% in size
#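 Kinetic fluorescence helicase assay: unwinding of a quenched forked DNA duplex (100 nM final) with 2 mM ATP final raises red fluorescence (525/598 nm). Compounds sat 15 min at room temperature with 20 nM WRN beforehand.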
# BLM inh – inhibitors of human Bloom syndrome helicase BLM; P54132; recombinant BLM DNA unwinding, fluorescence dequenching; Potency, µM (doses to about 56.1 µM), for inactives: at the top dose activity change, negative = inhibition, usual class: inhibitors; actives 0.2% (n = 350,000); AID 2528;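 note: potency is the fitted concentration of half-maximal effect; plate controls were vehicle for no effect and no enzyme for full effect; nearly all actives have a fitted effect of over 35% in size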
# RECQ1 helicase – RECQ1 (human) helicase inhibition; RECQ1 DNA unwinding, red fluorescence kinetic read; Potency, µM (doses to about 57.3 µM), for inactives: at the top dose activity, negative = inhibition, hits mostly inhibitors; actives 0.54% (n = 240,000);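 note: potency is the fitted concentration of half-maximal effect; plate controls were vehicle for no effect and no enzyme for full effect; nearly all actives have a fitted effect of over 30% in size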
# Target sequence (P46063 whole entry, looked up): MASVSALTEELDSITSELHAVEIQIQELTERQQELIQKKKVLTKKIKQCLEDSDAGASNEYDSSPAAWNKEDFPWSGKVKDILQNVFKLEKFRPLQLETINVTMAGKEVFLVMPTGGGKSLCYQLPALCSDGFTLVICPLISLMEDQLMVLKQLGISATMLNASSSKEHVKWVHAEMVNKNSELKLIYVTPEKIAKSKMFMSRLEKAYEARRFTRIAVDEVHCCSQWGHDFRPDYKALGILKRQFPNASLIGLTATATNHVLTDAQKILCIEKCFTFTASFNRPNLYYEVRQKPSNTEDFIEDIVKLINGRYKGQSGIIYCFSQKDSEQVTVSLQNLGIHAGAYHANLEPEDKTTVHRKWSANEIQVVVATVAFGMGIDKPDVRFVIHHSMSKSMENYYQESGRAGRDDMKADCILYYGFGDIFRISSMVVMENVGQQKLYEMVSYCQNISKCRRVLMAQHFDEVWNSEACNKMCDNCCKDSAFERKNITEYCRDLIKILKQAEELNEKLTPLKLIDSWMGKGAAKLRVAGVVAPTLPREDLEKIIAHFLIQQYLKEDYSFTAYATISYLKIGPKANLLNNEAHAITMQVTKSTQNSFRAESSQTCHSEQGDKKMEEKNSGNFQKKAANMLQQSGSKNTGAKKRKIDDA
#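 50 nM RECQ1T1 preincubated 15 min with compound in Tris pH 8.0 buffer with MgCl2, DTT, Tween-20 and 2.5 ug/ml poly(dI-dC); started with 200 nM TAMRA/BHQ-2 forked duplex and 2 mM ATP. Unwinding read as fluorescence (525/598 nm), two reads 2 h apart.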
# PI5P4K alpha inh – blocks human PI5P4K alpha kinase activity; PI5P4Kalpha enzyme, ADP-Glo luminescence, 60 min; active compounds read low; max response, %; actives 1.2% (n = 330,000); AID 652105; active = max response of -50% or lower; inconclusive = between -30% and -50%; inactive = -30% or higher; note: value at the top dose of about 77 µM
#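 Reactions run in 0.038 M HEPES pH 7.4, 0.28 mM EGTA, 0.1% CHAPS and 5% DMSO, with PI5P4Kalpha, substrate, compound and 5 microM ATP final, one hour at room temperature. Readout is ADP-Glo luminescence.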
# APEX1 inh – blocks human APE1 abasic DNA cleavage. P27695. Potency, µM (highest dose often 65.8 µM), for inactives: top-dose activity change, negative = inhibition, usual class: inhibitors. AID 2517. recombinant APE1, TAMRA/BHQ-2 abasic DNA cleavage fluorescence. actives 0.35% (n = 350,000);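 note: potency is the fitted concentration of half-maximal effect; plate controls were vehicle for no effect and reference inhibitor for full effect; nearly all actives have a fitted effect of over 55% in size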
#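 Kinetic fluorescence read (525 ex/598 em nm, three reads 60 s apart) of AP-site incision; signal = third minus first read. Enzyme 0.75 nM, dual-labelled THF duplex 50 nM, compound preincubation 15 min RT.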
# Active calls of the source: *; i = inactive; ? = inconclusive; . = not tested or not shown; ! = a repeat was not active; [ ] = remark or other dose. An excerpt weighted towards active compounds, which were near 1.5% of everything screened. Unless noted, calls come from the whole dose curve; as a rule, active = well fitted curve in the direction sought with a large enough effect; inconclusive = small, poorly fitted or top-dose-only effect, or another doubt; inactive = no such curve, though single readings can be large; an effect the other way counts as inactive or inconclusive. Unless noted, % is set by controls: 0 for no effect and ±100 for the full control effect.
SMILES,FEN1 inh,WRN inhibitor,BLM inh,RECQ1 helicase,PI5P4K alpha inh,APEX1 inh
O=c1nc(/C=C/c2ccc(Cl)cc2Cl)cc(C(F)(F)F)[nH]1,-2%,50µM*,-14%,.,-9,14%
CCOc1cc(OP(=S)(OC)OC)nc(CC)n1,.,.,-3%,-18%,.,12%
Cc1ccc(N=C=O)cc1N=C=O,.,.,.,9%,.,1%
COc1ccc(N2C(=O)/C(=C/c3cccs3)C(=O)NC2=S)cc1,-4%,45µM*,0%,14%,-96*,-4%
O=C(Nc1ccc2ccccc2c1)c1nn(C23CC4CC(CC(C4)C2)C3)cc1Br,16%,-13%,1%,-8%,.,4.5µM*
C=CCn1c(O)c(/C=C2/C=CC=N2)c(=O)[nH]c1=O,-15%,-4%[11.6 µM],0%,11µM*,-15,-3%
O=c1c2ccccc2nc(/C=C/c2ccc(O)cc2)n1-c1cccc(O)c1,?,?,25µM*,-13%,5,?
CCN1C(=O)C(=C2C=C(C)N(Cc3ccco3)C(C)=C2)C(=O)N(CC)C1=S,-10%,-4%,-5%,-3%,0,-3%
COC(=O)C1=Nc2ccccc2/C1=C\c1c(O)n(C)c(=O)n(C)c1=O,-16%,-6%,3%,-17%,-70*,0%
c1ccc2c(c1)CCNC2,.,.,.,2%,.,2%
Clc1ccc(Cl)c(Cl)c1,.,.,.,-7%,.,-1%
O=C(c1ccccc1NS(=O)(=O)c1ccc(Br)cc1)N1CCOCC1,-5%,?,1%,.,1,-5%
CC[n+]1c(/C=C/N(C)c2ccccc2)sc2ccc(Cl)cc21,?,50µM*,7%,-24%,.,19%
Cc1ccc(OCCOc2cccc(C=C3C(=O)NC(=O)NC3=O)c2)cc1,-18%,-33%,-6%,.,-78*,6%
CC(C)n1c(O)c(C2c3cc(Cl)ccc3Oc3[nH]c(=O)n(C(C)C)c(=O)c32)c(=O)[nH]c1=O (configuration not stated),-14%,35µM*,0%,-3%,?,0%
NC[C@@H]1O[C@H](O[C@H]2[C@H](O)[C@@H](O[C@H]3[C@H](O)[C@H](N)C[C@H](N)[C@H]3O[C@@H]3O[C@H](CO)[C@@H](O)[C@H](O)[C@@H]3N)O[C@H]2CO)[C@@H](N)[C@H](O)[C@@H]1O,.,.,0%[21.4 µM],-2%[25.9 µM],.,-2%[21 µM]
Cn1cccc1/C=C1\C(=O)NC(=O)N(CCC2=CCCCC2)C1=O,-14%,1%,-2%,40µM*,-21,-7%
Cc1cc(C(C#N)c2ccc(Cl)cc2)c(Cl)cc1NC(=O)c1cc(I)cc(I)c1O (configuration not stated),28µM*,-28%,?,.,-55*,-29%
Cc1nn(Cc2ccccc2)c(C)c1C=C1C(=O)NC(=O)NC1=O,-3%,-32%,-2%,-9%,-28,20%
CCCCC/C=C\C/C=C\C/C=C\C/C=C\CCCC(=O)NCCCl,.,.,-10%,-13%,.,?
CN(C)c1ccc(/C=C/C=C/c2sc3ccccc3[n+]2C)cc1,?,?,-6%,61%,-13,-11%
CN1C(=O)C(=Cc2ccc(OCC(=O)Nc3ccccc3)cc2)C(=O)N(C)C1=O,-1%,?,2%,.,-3,1%
CC(Cc1ccc(C(C)(C)C)cc1)CN1CC(C)OC(C)C1 (configuration not stated),.,.,3%,-13%,.,10%
CCN(CC)C(=O)c1c(C)[nH]c(=S)c(C#N)c1-c1ccco1,0%,50µM*,-25%,-21%,-96*,-6%
O=c1[nH]c(=S)[nH]c(O)c1N=Nc1ccc(SC(F)F)cc1,-2%,-27%,-7%,1%,-57*,1%
SMILES,FEN1 inh,WRN inhibitor,BLM inh,RECQ1 helicase,PI5P4K alpha inh,APEX1 inh
O=C1NC(=O)N(c2ccccc2F)C(=O)/C1=C/c1ccc(Sc2nc3ccccc3[nH]2)o1,?,22µM*,-21%,?,-86*,?
CCN(CC)c1ccc(/C=C2/C(=O)NC(=O)N(Cc3ccco3)C2=O)cc1,?,56µM*,-1%,32µM*,-73*,?
Cc1ccc(-c2nc(N3CCOCC3)s[n+]2-c2ccccc2)cc1,1%,?,5%,-3%,-69*,13%
Cc1ccnc(-n2c(C)cc(C=C3C(=O)N(C)C(=S)N(C)C3=O)c2C)c1,-1%,?,-12%,40µM*,?,8%
COc1ccc(N2C(=O)NC(=O)/C(=C\c3cn(C)c4ccccc34)C2=O)cc1,13%,-6%,-6%,.,-5,-12%
O=c1c2ccccc2nc(/C=C/c2ccc(O)cc2)n1-c1ccc(O)cc1,10%,-9%,-9%,.,-24,26%
O=C(N/N=C/c1c(O)n(CCc2ccccc2)c(=O)[nH]c1=O)c1ccccc1O,-7%,-11%,-6%,-5%,-75*,-1%
CCC(Cl)[N+](=O)[O-] (configuration not stated),.,.,.,-5%,.,0%
Clc1ccc(C(Cl)(Cl)Cl)cc1Cl,.,.,.,12%,.,2%
Clc1nc(Cl)nc(Nc2ccccc2Cl)n1,.,.,.,-6%,.,3%
COc1ccccc1-n1c(O)c(/C=N/NC(=S)Nc2ccccc2)c(=O)[nH]c1=S,12%,0%,1%,-5%,-61*,-6%
O=C(Cl)c1ccccc1F,.,.,.,1%,.,-5%
COc1ccc(Cn2c(O)c(/C=N/NC(=O)c3ccccc3O)c(=O)[nH]c2=O)cc1,?,-28%,2%,-10%,-11,5%
COc1ccc(CN2C(=O)CC(=O)NC2=S)cc1,-8%,-15%,?,19%,?,3%
NC1C=CC=C(C(=O)O)C1 (configuration not stated),3%,0%,.,-13%,-7,13µM*!
O=C(O)CCn1cc(C=C2C(=O)NC(=S)NC2=O)c(-c2cc3ccccc3oc2=O)n1,?,?,-1%,20%,-71*,2%
O=C(Nc1cccc(C(=O)Nc2cc(C(=O)Nc3ccc([S+](=O)([O-])[O-])c4cc([S+](=O)([O-])[O-])cc(SOOO)c34)ccc2F)c1)Nc1cccc(C(=O)Nc2cc(C(=O)Nc3ccc([S+](=O)([O-])[O-])c4cc([S+](=O)([O-])[O-])cc([S+](=O)([O-])[O-])c34)ccc2F)c1,.,.,126%,11µM*,.,2.8µM*

# From PubChem
